Assay outcomes deposited in PubChem BioAssay by National Center for Advancing Translational Sciences (NCATS).
HT1080 IDH1KD tx – toxicity to HT-1080 IDH1 knockdown cells (counter line); AID 686971; Potency, µM (doses to about 46.1 µM), usual class: cytotoxic; HT-1080 IDH1 knockdown viability, ATP luminescence, 48 h; 360,000 tested, 2% active
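Knockdown cells (IDH1KD HT-1080) received compounds 2 h after plating at 750 cells/well and were kept 48 h at 37 °C in 5% FBS RPMI. A CellTiter-Glo luminescence read gave % activity for curve fitting.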
KB-V1 cytotox – kills drug-selected multidrug resistant KB-V1 cells; 400,000 tested, 3.4% active; KB-V1 MDR cells viability, CellTiter-Glo, 72 h; Potency, µM (titrated, usually from 46.1 µM), actives largely listed as cytotoxic; AID 1347076; note: nearly all actives have a fitted effect of over 60% in size
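Following 72 h at 37 degrees C with compound, KB-V1 cell viability was read by CellTiter-Glo luminescence, medium being phenol-red-free DMEM plus 10% FBS; concentration-response parameters came from normalized, curve-fitted qHTS data.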
DT40 TDP1 no CPT – qHTS for Inhibitors of human tyrosyl-DNA phosphodiesterase 1 (TDP1): qHTS in cells in absence of CPT; DT40 Tdp1-/- hTDP1 cells, no CPT, ATP luminescence, 48 h; Potency, µM (series often up to 46.2 µM), usual class: inhibitors; 420,000 tested, 15% active; AID 686978, 2013; note: nearly all actives have a fitted effect of over 55% in size
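No-CPT arm: Tdp1-/-;hTDP1 DT40 cells (400/well) plus compounds, incubated ≥48 hr at 37 °C. Readout CellTiter-Glo luminescence.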
TDP1 cell CPT – DT40-hTDP1 cell growth loss with CPT; 420,000 tested, 12% active; chicken DT40 Tdp1-/-;hTDP1 cells + 20 nM CPT, ATP luminescence, 48 h; Potency, µM (titrated, usually from 46.2 µM), hits mostly inhibitors; note: nearly all actives have a fitted effect of over 55% in size
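Chicken DT40 Tdp1-/- cells complemented with human TDP1, 400 cells/well, exposed to compounds plus 20 nM camptothecin for at least 48 h at 37 C; viability read as ATP content by CellTiter-Glo luminescence.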
HT1080-NT tox – kills 2HG-producing HT-1080-NT fibrosarcoma cells; AID 686970; HT-1080-NT fibrosarcoma viability, CellTiter-Glo ATP luminescence, 48 h; Potency, µM (titrated, usually from 46.1 µM), most hits filed as cytotoxic; 360,000 tested, 1.6% active;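 note: NT is the 2HG producing partner of a matched IDH1 knockdown line; nearly all actives have a fitted effect of over 55% in size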
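Compounds were tested in concentration-response format on HT-1080-NT cells for 48 hours at 37 degrees C. Cell viability came from CellTiter-Glo luminescence; curves were classified by r2, response magnitude and activity.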
KB-3-1 tox – kills parental KB-3-1 adenocarcinoma cells; KB-3-1 viability, CellTiter-Glo ATP luminescence, 72 h; 400,000 tested, 1.4% active; Potency, µM (top dose mostly 46.1 µM), most hits filed as cytotoxic; note: nearly all actives have a fitted effect of over 60% in size
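Here the drug-naive KB-3-1 line serves as comparator for MDR sub-line selectivity; cells received compound titrations, 72 h at 37 °C, then CellTiter-Glo readout.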
Numbers stand for hits; n = inactive; u = inconclusive; x = no result given; ! = repeats disagree; [ ] = dose if it differs, or a comment. An excerpt weighted towards active compounds, which were near 19% of everything screened. Calls come from the whole dose curve; as a rule, active = well fitted curve in the direction sought with a large enough effect; inconclusive = small, poorly fitted or top-dose-only effect, or another doubt; inactive = no such curve, though single readings can be large; an effect the other way counts as inactive or inconclusive.

SMILES	HT1080 IDH1KD tx	KB-V1 cytotox	DT40 TDP1 no CPT	TDP1 cell CPT	HT1080-NT tox	KB-3-1 tox
COc1ccc(-c2cn3nc(N4CCCC(C(=O)Nc5cc(C)cc(C)c5)C4)sc3n2)cc1 (centres undefined)	x	n	8.2µM	8.2µM	x	n
O=C(Cn1c(=O)c(=O)n(Cc2ccccc2)c2ccc(Cl)cc21)Nc1ccc(F)cc1F	u	n	u	u	n	u
CCC(c1nnnn1-c1c(C)cccc1C)N1CCN(c2cccc(C(F)(F)F)n2)CC1 (centres undefined)	n	n	14.6µM	u	n	u
Cc1cc(CNC(=O)c2cc(COc3ccc(F)c(F)c3)on2)nn1C	n	n	u	15µM	n	n
N#CCCn1c(=O)c(CCc2ccccc2)nc2cnc(Nc3ccccc3)nc21	x	x	n	n	x	x
CSc1cccc(NC(=O)c2cccc(N3CCCS3(=O)=O)c2)c1	x	n	18µM	u	x	n
CN(C)S(=O)(=O)c1ccc(NC(=O)N2CCN(c3cccc(C(F)(F)F)c3)CC2)cc1	u	u	2.6µM	3.7µM	u	u
COc1ccc(/C=N/OCC(=O)Nc2ccc3c(c2)OCO3)c(OC)c1	n	u	u	n	n	n
Cc1c(OCC(=O)NCc2cccnc2)ccc2c3c(c(=O)oc12)CCCC3	u	n	n	n	n	n
Cn1nc(C(=O)NCCc2ccc(Cl)cc2)c2c1-c1ccccc1S(=O)(=O)C2	n	n	29.1µM	u	n	n
O=S(=O)(Nc1ccc(-c2cn3ccccc3n2)cc1)c1ccccc1	n	n	n	n	n	n
CCN(CC)S(=O)(=O)c1cccc(C(=O)Nc2cccnc2)c1	n	21µM	n	u	n	n
Cc1nc2c(OCc3ccc(C#N)cc3)cccn2c1N(C)C(=O)CCC1CCCC1	n	u	u	u	n	u
Cc1ccc(-c2cc(C(=O)Oc3ccc(C#N)cc3)no2)cc1	x	n	u	n	x	n
CC(C)Cn1c2c(c(O)c(C(=O)Nc3ccc(F)cc3)c1=O)CCCC2	n	u	n	u	n	n
COc1ccc(CNc2nc3c(c(=O)n(Cc4ccc(Cl)cc4)c(=O)n3C)n2C)cc1	n	16.4µM	23.1µM	18.4µM	u	u
O=C1NC[C@H](CCCCN2CCN(CC3CCCCC3)C(=O)C2=O)N(CCC2CCCCC2)C1=O	n	n	n	n	n	n
Cc1cc(C)n2nc(C(=O)OCC(=O)NC3CCS(=O)(=O)C3)nc2n1 (centres undefined)	n	u	n	n	n	n
COc1cc(C(=O)Nc2ccc(C(=O)c3ccncc3)cc2)cc(OC)c1OC	u	n	23µM	15µM	u	n
Nc1cccc(C(=O)OCC(=O)Nc2cccc3c2C(=O)c2ccccc2C3=O)c1	u	n	12µM	u	n	n
CCOc1ccc(C(=O)CCN2CCCCCC2)cc1	u	n	2.91µM	3.66µM	u	u
Nc1ccn([C@@H]2O[C@H](C(=O)Nc3ccc(Oc4ccccc4)nc3)[C@@H](O)[C@H]2O)c(=O)n1	n	n	n	n	n	n
Cc1cc(OC(=O)c2ccco2)c(Sc2ccccc2[N+](=O)[O-])c(=O)o1	n	n	18.4µM	u	n	n
Cc1cc(C)c(NC(=O)c2cc(S(=O)(=O)NCCC3=CCCCC3)ccc2F)c(C)c1	x	n	u	u	x	n
Cc1cc(C)c2oc(=O)cc(CN3CCC(C)CC3)c2c1	n	n	25.9µM	u	n	n
COc1cccc2cc(C(=O)NCc3ccccc3Cl)c(=O)oc12	n	u	n	n	n	n
COc1ccc(OCc2ccc(-c3nc(C#N)c(NCc4cccnc4)o3)o2)cc1	x	n	18µM	u	x	n
CC(=O)O[C@H]1C2OC(=O)C(C)=C2[C@@H]2OC(=O)[C@]3(CCC4OC41C)OC23 (some centres undefined)	n	n	u	15µM	n	n
C/C(N)=C(/C#N)C(=O)CSc1nnnn1-c1ccc(C)cc1C	u	u	13µM	23µM	n[9.24 µM]	n
O=C(/C=C/c1ccc(Cl)cc1)NC(=S)Nc1ccccc1C(=O)O	u	n	u	u	u	n
